PubChem BioAssay AID837 (The Scripps Research Institute Molecular Screening Center, 2007)
Calls of active or inactive are those of the source.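 The calls were made as follows: active = relative FRET score above 0.01, or acceptor fluorescence over 30% below the sample-well median; inactive = the rest.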

Target: Protein Rev (Human immunodeficiency virus type 1 group M subtype B (isolate WMJ22)) (UniProt P05866)
Assay: disruptors of Rev peptide-RRE RNA complex – biochemical, FRET, acceptor and relative FRET calls, confirmation (AID 837);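 also: relative FRET combines rise in Cy5 acceptor with fall in fluorescein donor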
Conditions: Fl-Rev peptide / Cy5-RRE RNA FRET, 1536-well; at 8 µM

Protein Rev (Human immunodeficiency virus type 1 group M subtype B (isolate WMJ22)), sequence (P05866 whole entry, looked up): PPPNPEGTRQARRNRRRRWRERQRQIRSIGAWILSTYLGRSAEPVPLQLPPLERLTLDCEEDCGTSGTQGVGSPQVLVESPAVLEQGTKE

outcome, active:
O=C(CN1C2=NCCN2c2ccccc21)c1ccc(Br)cc1
NCCCC(=O)N1c2ccccc2Sc2ccccc21
CCOC(=O)c1c(C)n(C)c2ccc(O)c(CN(C)C)c12
COC(=O)c1c(C(=O)OC)n(CCCN)c2ccc(C)cc12
C[n+]1c2n(c3ccccc31)N=C(c1ccc(Cl)cc1)CS2

outcome, inactive:
CC(C)c1ccc(CNCc2ccccc2)cc1
CCOC(=O)CSc1ccc(S(=O)(=O)N(C)C2CCCCC2)cc1[N+](=O)[O-]
C=CCNCCCCOc1c(Cl)cc(C)cc1Br
CCN(CC)CCCNC(=O)c1cc(-c2ccc(Cl)c(Cl)c2)on1
COc1ccc2nc(NC(=O)c3ccc(Br)s3)sc2c1
O=c1cc(-c2ccco2)oc2c1ccc1ccccc12
COc1ccc(CSc2nnc(C)n2N)cc1
CN1CCN(Cc2cccc(Oc3ccc(Cl)cc3)c2)CC1
CCCCN1C(=O)Cc2c1nc(N)c1c(N)nc(N(CCC)CCC)c(C#N)c21
CCN(CC)CCOc1cc2c(nn1)Oc1ccccc1N2C
CC(C)(C)CC(C)(C)NCC(O)COc1c(F)cc(Br)cc1F (stereo not given)
Cc1ccc(C(=O)/C=C/c2ccccc2)o1
O=c1[nH]c2cc(Br)cnc2nc1/C=C(\O)c1ccc(F)cc1
Nc1cccc2nc3ccccc3cc12
CCn1c(=N)n(CCOc2ccc(OC)cc2)c2ccccc21
CCOC(=O)Cn1c(=N)n(CCOc2ccc(OC)cc2)c2ccccc21
COc1ccc(CCn2c(=N)c(C(=O)NCc3ccco3)cc3c(=O)n4cccc(C)c4nc32)cc1
CN(CC(O)COc1ccc(OCC(O)CN(C)C2CCCCC2)cc1)C1CCCCC1 (stereo not given)
CN1/C(=C\C=Nc2ccc3ccccc3c2)C(C)(C)c2ccccc21
FC(F)(F)c1cc(-c2ccco2)nc(NCc2ccc(Cl)cc2)n1
CC(Nc1nc(N2CCCCC2)nc2ccccc12)c1ccccc1 (stereo not given)
COc1cc2[nH]c(=O)c(C(=O)NCCCN3CCCCC3)c(O)c2cc1OC
Nc1[nH]c(=S)[nH]c(=O)c1-c1ccccc1
N=c1n(CCO)c2ccccc2n1Cc1ccccc1Cl
COc1ccc(C(=O)c2coc3ccc(O)c(CN4CCCC4)c23)cc1
CCc1nnc(NC(=O)c2ccc3c(c2)C(=O)N(C(C)(C)C)C3=O)s1
COn1cnnc1-c1ccccc1
CCCCCCCCOc1ccc(C2OC34CCCCC3C(C#N)(C#N)C2(C#N)C(=N)O4)cc1 (stereo not given)
Cc1ccc(Nc2nc(N)nc(CSc3nnnn3-c3ccccc3)n2)cc1
CC(C(=O)O)N1C(=O)/C(=C/C=C/c2ccco2)SC1=S (stereo not given) inactive; quenches the donor
CN(C)CCNCc1ccccc1OC1CCCC1
Cc1ccc(S(=O)(=O)c2c(COC(=O)c3ccc(Cl)cc3)c(-c3ccccc3)nn2C)cc1
CCN(CC)CCOCCOc1cc(C)c(Cl)c(C)c1
Cc1cc(C)cc(NC2=NC3(CCCCC3)N=C(N)N2)c1
CN=C1c2c(-c3ccccc3)c3cc(OC)ccc3n2CCN1C
